Compound activity as filed in PubChem.
EPAC1 antagonist – qHTS for Antagonist of cAMP-regulated guanine nucleotide exchange factor 3 (EPAC1): primary screen. Potency, µM (doses to about 115 µM), for inactives: at the highest dose activity change, negative = inhibition, most hits filed as inhibitors. EPAC1 GEF assay, Rap1b-BODIPY-GDP exchange fluorescence. 360,000 compounds, 0.14% hits;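 note: plate controls were vehicle for no effect and positive control for full effect; nearly all actives have a fitted effect of over 50% in size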
EPAC2 ag – qHTS for Agonist of cAMP-regulated guanine nucleotide exchange factor 4 (EPAC2): primary screen. Rap guanine nucleotide exchange factor 4 (Homo sapiens), Q8WZA2. EPAC2 activation, biochemical qHTS; response scale: 100% = 6.5 mM cAMP response. Potency, µM (highest dose often 154 µM), without a hit: top-dose activation, most hits filed as activators. 360,000 compounds, 0.079% hits; note: nearly all actives have a fitted effect of over 50% in size
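Readout is BODIPY fluorescence (480 nm excitation, 540 nm emission), which falls as labeled GDP is exchanged off Rap1B. EPAC2 at 100 nM acted on 250 nM RAP1B-BODIPY-GDP with 50 uM GDP present.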
EPAC1 ag – qHTS for Agonist of cAMP-regulated guanine nucleotide exchange factor 3 (EPAC1): primary screen; Rap guanine nucleotide exchange factor 3 (Homo sapiens), O95398; EPAC1 agonist qHTS, biochemical assay; response scale: 100% = response to 6.5 mM cAMP; Potency, µM (titrated, usually from 154 µM), for the others: top-dose activation, most hits filed as activators; 360,000 compounds, 0.073% hits; note: nearly all actives have a fitted effect of over 60% in size
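Compounds were pinned as a concentration titration into mixtures of EPAC1 (100 nM), BODIPY-GDP-loaded Rap1B (250 nM) and GDP (50 uM). After 5 min at room temperature, fluorescence was followed for 30 min; activity was scaled to 6.5 mM cAMP.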
EPAC2 antagonist – qHTS for Antagonist of cAMP-regulated guanine nucleotide exchange factor 2 (EPAC2): primary screen; Rap guanine nucleotide exchange factor 4 (Homo sapiens), Q8WZA2; EPAC2 GEF exchange of Rap1B-BODIPY-GDP, fluorescence; Potency, µM (top dose mostly 114 µM), for inactives: top-dose activity, negative = inhibition, hits mostly inhibitors; 360,000 compounds, 0.18% hits; AID 720708, 2013; note: % is set by controls: 0 for no effect and ±100 for the full control effect; nearly all actives have a fitted effect of over 45% in size
USP1-UAF1 inh – Inhibitors of USP1/UAF1: Primary Screen; Ubiquitin carboxyl-terminal hydrolase 1 (Homo sapiens), O94782; recombinant USP1/UAF1, Ub-Rhodamine cleavage fluorescence; Potency, µM (titrated, usually from 57.1 µM), for inactives: at the highest dose activity change, negative = inhibition, most hits filed as inhibitors; 390,000 compounds, 0.23% hits; AID 743255, 2014; note: % is set by controls: 0 for no effect and ±100 for the full control effect; nearly all actives have a fitted effect of over 60% in size
Target sequence (O94782 whole entry, looked up): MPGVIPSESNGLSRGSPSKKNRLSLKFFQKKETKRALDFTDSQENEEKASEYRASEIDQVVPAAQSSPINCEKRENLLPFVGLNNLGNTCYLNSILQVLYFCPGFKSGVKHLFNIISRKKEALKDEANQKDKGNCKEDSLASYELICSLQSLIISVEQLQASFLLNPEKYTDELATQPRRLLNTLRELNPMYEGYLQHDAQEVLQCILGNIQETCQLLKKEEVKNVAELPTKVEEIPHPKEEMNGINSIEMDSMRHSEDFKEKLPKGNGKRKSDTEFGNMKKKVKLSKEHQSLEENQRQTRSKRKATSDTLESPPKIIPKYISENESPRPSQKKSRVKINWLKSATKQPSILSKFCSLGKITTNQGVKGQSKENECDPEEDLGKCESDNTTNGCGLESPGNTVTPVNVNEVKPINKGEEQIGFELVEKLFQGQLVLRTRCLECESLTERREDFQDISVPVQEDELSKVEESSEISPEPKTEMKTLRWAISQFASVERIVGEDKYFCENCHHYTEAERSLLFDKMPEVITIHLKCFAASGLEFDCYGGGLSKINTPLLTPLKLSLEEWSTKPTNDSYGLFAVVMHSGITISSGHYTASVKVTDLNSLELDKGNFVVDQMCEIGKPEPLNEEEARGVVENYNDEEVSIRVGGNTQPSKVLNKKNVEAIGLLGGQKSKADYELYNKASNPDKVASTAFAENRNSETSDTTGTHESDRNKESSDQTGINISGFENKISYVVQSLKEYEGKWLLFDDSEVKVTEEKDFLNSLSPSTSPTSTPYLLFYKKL
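USP1/UAF1 complex (1 nM) preincubated 15 min at room temperature with compound, then Ub-Rho substrate (150 nM final) added. Kinetic fluorescence at 480/540 nm over 6 reads at 60 s intervals; 50 mM HEPES pH 7.8, 0.5 mM EDTA, 0.1 mg/ml BSA, 1 mM TCEP, 0.01% Tween-20.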
An asterisk follows results filed as active; u = inconclusive; x = not tested or not shown. This is a sample that favours compounds with a hit; in the whole collection about 0.44% have one here. Calls come from the whole dose curve; as a rule, active = well fitted curve in the direction sought with a large enough effect; inconclusive = small, poorly fitted or top-dose-only effect, or another doubt; inactive = no such curve, though single readings can be large; an effect the other way counts as inactive or inconclusive. Potency is the fitted concentration of half-maximal effect.

SMILES	EPAC1 antagonist	EPAC2 ag	EPAC1 ag	EPAC2 antagonist	USP1-UAF1 inh
Cc1ccc(S(=O)(=O)N2[C@@H](c3ccc(Cl)c(Cl)c3)C(C(=O)O)=C[C@H]2CC2CCCC2)cc1	50.1µM*	-2.7%	-14.5%	u	u
COc1ccc2c(/C=C/c3cc[n+](C)cc3)c[nH]c2c1	7.1%	3.2%	7.8%	-0.4%	u
CCOC(=O)N1CCc2c(sc(NC(=O)c3ccc(S(=O)(=O)N4CCCC4)cc3)c2C#N)C1	-8.6%	4.8%	-3.3%	-0.9%	-35.6%
Cc1ccc(C(=O)N/C(=C\c2ccc(-c3ccccc3[N+](=O)[O-])o2)C(=O)NCCCN(C)C)cc1	10.5%	14.9%	0.8%	0.8%	28.2µM*
CN1CCN(C2=C(NS(=O)(=O)c3ccccc3)C(=O)c3ccccc3C2=O)CC1	-1.3%	-0.8%	5.6%	-17.4%	u
CCC(=O)c1ccc(N2CCN(C(=O)c3ccccc3)CC2)c(F)c1	-19.5%	-5.4%	0.1%	-13.5%	2.7%
O=C1/C(=C/c2cccs2)SC(=S)N1NS(=O)(=O)c1ccccc1	-21.0%	-4.0%	1.4%	u	-9.9%
Cc1ccc2nc(/C(C#N)=C\c3ccc(N4CCOCC4)o3)[nH]c2c1	41.4%	39.8µM*	u	16.7%	25.1µM*
CCc1ccc(/C=C2/SC(=S)N(CCCC(=O)Nc3ccccc3C(=O)O)C2=O)cc1	39.8µM*	-6.3%	2.4%	u	-19.1%
Clc1ccccc1C(c1ccccc1)(c1ccccc1)n1ccnc1	-4.4%	20.4%	5.2%	14.1µM*	-16.6%
CCc1ccc(C=C2SC(=S)N(CCCC(=O)Nc3ccc(C(=O)O)cc3)C2=O)cc1	u	5.9%	17.8%	14.2%	x
O=C1N=c2ccccc2=C1c1sc(Nc2cccc(O)c2)nc1O	3.6%	-7.5%	0.9%	-17.9%	-12.8%
CCN(CC)c1ccc(N=C2C(=O)Nc3ccccc32)cc1	-24.1%	-0.6%	-11.5%	1.7%	31.6µM*
COc1ccc(C(=O)c2ccc(Cl)cc2)c2ccccc12	-9.9%	9.7%	12.0%	u	-3.1%
Cc1cc2nc3c(=O)n(C4CCCCC4)c(=O)[nH]c3nc2cc1N	237.0%	u	112µM*	40.5%	u
CCc1ccc([C@@H]2CC=C(C(=O)O)[C@H](c3ccc(C(C)(C)C)cc3)N2S(=O)(=O)c2ccc(C)cc2)cc1	44.7µM*	-14.9%	-32.8%	56.2µM*	u
CCOC(=O)c1[nH]c(C)c(C(=O)NC)c1C	0.9%	2.8%	-3.2%	0.2%	-16.3%
COc1cc(CCc2ccccc2)c(C(=O)O)c(O)c1CC=C(C)C	u	-19.9%	-17.4%	35.5µM*	-20.3%
COC(=O)CCC(=O)OC1(C)C(=O)C2=CN(CCCOC(C)C)C(c3ccc(OC)cc3)=CC2=C(Br)C1=O (stereo not drawn)	9.3%	-6.2%	-9.2%	9.8%	28.2µM*
Cc1ccc(S(=O)(=O)N2[C@@H](c3ccccc3F)C(C(=O)O)=CC[C@H]2c2ccc(C(C)C)cc2)cc1	-28.1%	-2.8%	2.2%	-7.0%	-26.6%
CCOC(=O)c1sc(=S)n(-c2ccc(OC)cc2)c1C	-25.7%	2.3%	1.3%	-13.2%	-8.4%
Oc1cccc(C=Nc2cccc3ccccc23)c1O	50.1µM*	11.9%	-4.7%	11.6%	u
COc1ccc(NC(=O)NS(=O)(=O)c2ccc(C)cc2)cn1	109.2%	11.5%	100µM*	27.4%	u
COC(=O)CCC(=O)OC1(C)C(=O)C2=CN(Cc3ccc(OC)cc3)C(c3ccc(OC)cc3)=CC2=C(Br)C1=O (stereo not drawn)	2.9%	-1.9%	9.0%	-5.5%	-22.3%
Cc1ccc(C(=O)N(C)CC(=O)Nc2cccc(C)c2C)o1	3.8%	5.1%	6.1%	3.0%	-8.7%
SMILES	EPAC1 antagonist	EPAC2 ag	EPAC1 ag	EPAC2 antagonist	USP1-UAF1 inh
Cc1ccc([C@@H]2C3COCC=C3C(C#N)=C(N)C2(C#N)C#N)o1 (stereo partly drawn)	8.0%	26.4%	29.4%	4.6%	31.6µM*
CCC(CO)Oc1cc(NCc2ccccc2)c2ncn(C(C)C)c2c1 (stereo not drawn)	3.3%	7.1%	-10.1%	2.4%	u
Cc1ccc(/C=c2\sc3nc(-c4ccccc4Br)nn3c2=O)o1	-17.6%	7.7%	-14.7%	15.0%	-23.3%
COC(=O)CCC(=O)OC1(C)C(=O)C2=CN(C3CC3)C(c3ccc(OC)cc3)=CC2=C(Br)C1=O (stereo not drawn)	-8.4%	18.9%	1.5%	u	22.4µM*
Cc1ccc(C(=O)N/C(=C\c2ccc(-c3ccccc3[N+](=O)[O-])o2)C(=O)NCCN(C)C)cc1	-6.3%	1.6%	6.4%	-0.3%	u
COc1cc(/C=N/NC(=O)C(Cc2c[nH]c3ccccc23)NC(=O)OCC(C)C)cc([N+](=O)[O-])c1O (stereo not drawn)	-14.0%	-8.9%	-12.5%	0.6%	-22.4%
O=C(Nc1sc2c(c1C(=O)O)CCCCC2)c1ccccc1	-11.1%	-0.7%	-14.3%	0.9%	-22.6%
CCC(Oc1ccccc1)C(=O)N1CCN(Cc2cc(=O)n3nc(-c4cccc(C)c4)sc3n2)CC1 (stereo not drawn)	x	x	x	x	1.3%
O=C(Nc1ccccc1N1CCCCC1)c1cnccn1	-4.7%	11.2%	6.4%	17.8µM*	-11.4%
Nc1ccc(N2CCCCC2)c2nonc12	10µM*	18.2%	-10.8%	u	4.47µM*
Cc1ccc2[nH]cc(/C=C/c3cc[n+](C)cc3)c2c1	71.8%	u	100µM*	65.1%	28.2µM*
Cc1ccc(CN(C(=O)c2ccc(Cl)c([N+](=O)[O-])c2)C2CCS(=O)(=O)C2)o1 (stereo not drawn)	-11.7%	4.5%	9.2%	-1.6%	-20.1%
O=C(COC(=O)c1ccc(Br)cc1)NC(=O)NCc1ccccc1	-0.9%	1.2%	-4.6%	5.2%	-18.3%
O=C(c1ccccc1)c1ccc2nc(-c3ccco3)c(-c3ccco3)nc2c1	50.1µM*	-6.1%	-3.3%	-15.2%	u
CCNC(=O)C1(C)CCN(C(=O)c2cccc(Cl)c2)C1 (stereo not drawn)	10.3%	10.5%	-4.2%	14.4%	x
O=C(O)CCCCCN1C(=O)/C(=C\c2cn(-c3ccccc3)nc2-c2cccs2)SC1=S	-15.9%	24.8%	14.9%	52.4%	u
